Source: PubChem BioAssay AID1159580 (chemical genetic matrix, 2015)
Among all 5,500 compounds or so, about 2,000 (36%) were called active. Not shown: some 18% with an inconclusive outcome. Cut-off read from the data, not from the text of the source: active = normalized growth mostly below about 0.91 (no sharp cut-off); inconclusive = no clear call, values can overlap the other calls; inactive = mostly above about 0.92. The list shows a part of the results.

Assay: chemical genetic growth profiling, strain panel (AID 1159580);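 note: tested at 20 µM; growth read once vehicle control cultures reached saturation at 30 °C; 1 = growth at the plate median or of vehicle wells; lower values mean less growth of the strain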
Conditions: S. cerevisiae deletion strains, growth OD

Measured: normalized growth

O=c1ccc2cc(OC3OC(CO)C(O)C(O)C3O)c(O)cc2o1 (stereo not drawn)
inactive: locus YAL021C, strain ccr4, stronger effect = lower value 0.959 | locus YAL026C, strain drs2, stronger effect = lower value 1 | locus YAL030W, strain snc1, stronger effect = lower value 0.986 | locus YBL061C, strain skt5, stronger effect = lower value 1 | locus YBR009C, strain hhf1, stronger effect = lower value 0.995 | locus YBR023C, strain chs3, stronger effect = lower value 0.992 | locus YBR171W, strain sec66, stronger effect = lower value 1 | locus YBR231C, strain swc5, stronger effect = lower value 1.03 | locus YBR279W, strain paf1, stronger effect = lower value 0.998 | locus YCL011C, strain gbp2, stronger effect = lower value 0.974 | locus YCL016C, strain dcc1, stronger effect = lower value 0.979 | locus YCL069W, strain vba3, stronger effect = lower value 0.983 | locus YCR088W, strain abp1, stronger effect = lower value 0.985 | locus YDL005C, strain med2, stronger effect = lower value 0.989 | locus YDL040C, strain nat1, stronger effect = lower value 0.991 | locus YDR001C, strain nth1, stronger effect = lower value 0.972 | locus YDR069C, strain doa4, stronger effect = lower value 0.998 | locus YDR137W, strain rgp1, stronger effect = lower value 0.976 | locus YDR159W, strain sac3, stronger effect = lower value 1.06 | locus YDR195W, strain ref2 0.973 | locus YDR297W, strain sur2, stronger effect = lower value 0.995 | locus YDR334W, strain swr1, stronger effect = lower value 0.991 | locus YDR335W, strain msn5, stronger effect = lower value 0.991 | locus YDR392W, strain spt3, stronger effect = lower value 0.927 | locus YEL003W, strain gim4, stronger effect = lower value 1 | locus YEL037C, strain rad23, stronger effect = lower value 0.986 | locus YEL061C, strain CIN8 (second series), stronger effect = lower value 0.984 | locus YER015W, strain faa2, stronger effect = lower value 1 | locus YER016W, strain bim1, stronger effect = lower value 0.993 | locus YER111C, strain swi4, stronger effect = lower value 1.01 | locus YER155C, strain BEM2 (second series), stronger effect = lower value 1.07 | locus YFR010W, strain ubp6, stronger effect = lower value 0.997 | locus YGL167C, strain pmr1, stronger effect = lower value 0.989 | locus YGL173C, strain kem1, stronger effect = lower value 0.998 | locus YGL227W, strain vid30, stronger effect = lower value 0.989 | locus YGL240W, strain doc1, stronger effect = lower value 1.04 | locus YGL253W, strain hxk2, stronger effect = lower value 0.996 | locus YHR013C, strain ard1, stronger effect = lower value 0.992 | locus YHR027C, strain rpn1, stronger effect = lower value 0.977 | locus YHR030C, strain SLT2, stronger effect = lower value 0.985 | locus YHR079C, strain IRE1, stronger effect = lower value 0.969 | locus YHR142W, strain chs7, stronger effect = lower value 0.959 | locus YJL092W, strain hpr5, stronger effect = lower value 0.981 | locus YJL095W, strain BCK1 (second series), stronger effect = lower value 0.995 | locus YJL095W, strain BCK1, stronger effect = lower value 0.968 | locus YJL115W, strain asf1, stronger effect = lower value 0.973 | locus YJL129C, strain trk1, stronger effect = lower value 1 | locus YJL154C, strain vps35, stronger effect = lower value 0.981 | locus YJL164C, strain tpk1, stronger effect = lower value 0.947 | locus YJL166W, strain qcr8, stronger effect = lower value 1 | locus YJR066W, strain TOR1, stronger effect = lower value 0.919 | locus YKL160W, strain elf1, stronger effect = lower value 0.966 | locus YKR026C, strain gcn3, stronger effect = lower value 1 | locus YKR091W, strain srl3, stronger effect = lower value 0.989 | locus YLL001W, strain dnm1, stronger effect = lower value 0.993 | locus YLL026W, stronger effect = lower value 0.988 | locus YLL041C, strain sdh2, stronger effect = lower value 0.983 | locus YLR027C, strain aat2, stronger effect = lower value 1.01 | locus YLR113W, strain HOG1, stronger effect = lower value 0.973 | locus YLR221C, strain rsa3, stronger effect = lower value 1.04 | locus YLR258W, strain gsy2, stronger effect = lower value 0.972 | locus YLR262C, strain YPT6 (second series), stronger effect = lower value 0.98 | locus YLR320W, strain mms22, stronger effect = lower value 1.04 | locus YLR342W, strain FKS1, stronger effect = lower value 0.995 | locus YLR357W, strain rsc2, stronger effect = lower value 1 | locus YLR370C, strain arc18, stronger effect = lower value 1.02 | locus YLR384C, strain iki3, stronger effect = lower value 1.01 | locus YML120C, strain ndi1, stronger effect = lower value 0.988 | locus YMR058W, strain fet3, stronger effect = lower value 1 | locus YMR125W, strain sto1, stronger effect = lower value 0.92 | locus YMR129W, stronger effect = lower value 0.993 | locus YMR205C, strain PFK2, stronger effect = lower value 0.969 | locus YMR231W, strain pep5, stronger effect = lower value 1 | locus YNL071W, strain lat1, stronger effect = lower value 0.988 | locus YNL183C, strain NPR1, stronger effect = lower value 0.897 | locus YNL209W, strain ssb2, stronger effect = lower value 0.99 | locus YNL248C, strain rpa49, stronger effect = lower value 1.04 | locus YNL322C, strain KRE1 (second series), stronger effect = lower value 1.01 | locus YNR049C, strain mso1, stronger effect = lower value 0.982 | locus YOR001W, strain rrp6, stronger effect = lower value 1.02 | locus YOR070C, strain gyp1, stronger effect = lower value 0.998 | locus YOR080W, strain dia2, stronger effect = lower value 1.01 | locus YOR083W, strain WHI5, stronger effect = lower value 0.964 | locus YOR106W, strain vam3, stronger effect = lower value 0.939 | locus YOR231W, strain MKK1, stronger effect = lower value 0.973 | locus YOR265W, strain rbl2, stronger effect = lower value 1 | locus YOR270C, strain vph1, stronger effect = lower value 1.03 | locus YOR290C, strain snf2, stronger effect = lower value 0.919 | locus YPL051W, strain arl3, stronger effect = lower value 1.02 | locus YPL078C, strain atp4, stronger effect = lower value 0.935 | locus YPL106C, strain sse1, stronger effect = lower value 1.01 | locus YPL240C, strain hsp82, stronger effect = lower value 0.998 | locus YPL256C, strain CLN2, stronger effect = lower value 0.956
